High-throughput results deposited in PubChem BioAssay by National Center for Advancing Translational Sciences (NCATS).
Shown are actives, neighbours in structure and some others; about 12% of the full set was active somewhere.
L3MBTL1 inh – qHTS Assay for the Inhibitors of L3MBTL1; Lethal(3)malignant brain tumor-like protein 1 (Homo sapiens), Q9Y468; AlphaScreen L3MBTL1–H3K9me1 peptide binding; Potency, µM (highest dose often 57.1 µM), most hits filed as inhibitors; 230,000 compounds, 0.66% hits; note: nearly all actives have a fitted effect of over 60% in size
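L3MBTL1 50 nM + b-AHA-H3(1-15)K9me1 75 nM, 30 min RT; compound added, 30 min RT; streptavidin donor/Ni-chelate acceptor beads 10 ug/mL each final, 30 min RT dark; AlphaScreen read.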
JMJD2A Tudor – qHTS Assay for Inhibitors of JMJD2A-Tudor Domain; Lysine-specific demethylase 4A (Homo sapiens), O75164; AlphaScreen JMJD2A-Tudor / H3K4me3 peptide binding; Potency, µM (series often up to 114 µM), most hits filed as inhibitors; 390,000 compounds, 4.4% hits; AID 504339, 2011; note: nearly all actives have a fitted effect of over 50% in size
Sfp inh – qHTS Assay for Inhibitors of Bacillus subtilis Sfp phosphopantetheinyl transferase (PPTase); 4'-phosphopantetheinyl transferase ffp (Bacillus subtilis), Q9F4F7; Biochemical Sfp PPTase activity, qHTS; Potency, µM, most hits filed as inhibitors; 310,000 compounds, 3.5% hits; AID 1490, 2009;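 note: the enzyme is Sfp with the accession as filed and its product quenches rhodamine fluorescence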
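With Hepes-Na pH 7.6 buffer containing 10 mM MgCl2, Sfp (15 nM) modified BHQ-2-YbbR (12.5 uM) using rhodamine-CoA (5 uM). Two reads 30 minutes apart at 525/598 nm yielded each well's rate.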
HP1b binding inh – HTS for Inhibitors of HP1-beta Chromodomain Interactions with Methylated Histone Tails; 390,000 compounds, 0.56% hits; Chromobox protein homolog 1 (Homo sapiens), P83916; Potency, µM (highest dose often 114 µM), most hits filed as inhibitors; AlphaScreen HP1-beta / biotin-H3K9me3 peptide binding; AID 540317, 2011; note: nearly all actives have a fitted effect of over 70% in size
Target sequence (P83916 whole entry, looked up): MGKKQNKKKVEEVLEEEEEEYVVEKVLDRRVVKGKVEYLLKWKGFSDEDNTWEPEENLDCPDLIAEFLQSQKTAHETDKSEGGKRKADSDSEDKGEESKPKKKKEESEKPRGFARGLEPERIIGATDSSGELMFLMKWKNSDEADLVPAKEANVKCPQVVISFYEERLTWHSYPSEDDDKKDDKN
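AlphaScreen: HP1-beta (50 nM) preformed 30 min with biotin-H3(1-18)K9me3 peptide (50 nM) in PBS pH 7.4, 0.01% Tween-20. Compound added for 30 min at RT, then streptavidin donor/nickel chelate acceptor beads (10 ug/mL) for 30 min.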
G9a block – qHTS Assay for Inhibitors of Histone Lysine Methyltransferase G9a | G9a H3K9 monomethylation, AlphaScreen, 2 h | Potency, µM (titrated, usually from 102 µM), most hits filed as inhibitors | 350,000 compounds, 8.8% hits | Histone-lysine N-methyltransferase EHMT2 (Homo sapiens), Q96KQ7 | AID 504332, 2011; note: nearly all actives have a fitted effect of over 75% in size
Target sequence (Q96KQ7 913-1193 limits assumed): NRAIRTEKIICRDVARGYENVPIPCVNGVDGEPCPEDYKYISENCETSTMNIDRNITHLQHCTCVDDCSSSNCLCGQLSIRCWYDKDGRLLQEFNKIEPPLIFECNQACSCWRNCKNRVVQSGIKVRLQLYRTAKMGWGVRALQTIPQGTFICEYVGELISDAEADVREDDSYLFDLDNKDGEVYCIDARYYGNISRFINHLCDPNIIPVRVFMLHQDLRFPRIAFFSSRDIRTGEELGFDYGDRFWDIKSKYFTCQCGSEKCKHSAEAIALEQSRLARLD
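Compounds were preincubated with 20 nM G9a for 15 min, after which biotinylated H3K9 peptide (500 nM) and SAM (20 uM) started a 2 h room-temperature reaction. Monomethylated product was quantified by antibody-based AlphaScreen chemiluminescence.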
BAZ2B block – qHTS Assay for Inhibitors of BAZ2B. AlphaScreen BAZ2B-H3K14Ac peptide displacement. Potency, µM (series often up to 114 µM), hits mostly inhibitors. 360,000 compounds, 4.4% hits. AID 504333, 2011; note: nearly all actives have a fitted effect of over 60% in size
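In this displacement format the biotinylated H3(5-23) peptide acetylated at Lys14 serves as ligand at 50 nM, with BAZ2B at 50 nM in PBS pH 7.4 containing 0.01% Tween-20. Donor and acceptor beads are 10 ug/mL final.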
A number is an active result; . = inactive; ? = inconclusive; / = no result given; ! = a repeat was not active; [ ] = dose if it differs, or a comment. Calls come from the whole dose curve; as a rule, active = well fitted curve in the direction sought with a large enough effect; inconclusive = small, poorly fitted or top-dose-only effect, or another doubt; inactive = no such curve, though single readings can be large; an effect the other way counts as inactive or inconclusive.

SMILES	L3MBTL1 inh	JMJD2A Tudor	Sfp inh	HP1b binding inh	G9a block	BAZ2B block
COc1ccc(C(=O)O)cc1NS(=O)(=O)c1cccc2nsnc12	.	.	.	.	3.98µM	.
COCCNC(=O)c1ccc2c(c1)NC(=O)C(CS(=O)(=O)Cc1ccc(F)cc1Cl)N2 (centres undefined)	/	.	/	.	?	.
Cc1ccc(CO/N=C/c2c(O)cc(C)oc2=O)cc1	.	?	.	.	32µM	?
CS(=O)(=O)c1ccc(Cl)c(NC(=O)CN2CCN(C(=O)c3cccs3)CC2)c1	.	.	/	.	/	/
COc1ccc(C2=NO[C@@H]3C(=O)N(c4c(C)cccc4C)C(=O)[C@H]23)cc1OC	.	.	.	.	50µM	.
CCOC(=O)c1c(NC(=O)C(C)Sc2cn(CCNC(=O)c3ccc(OC)c(OC)c3)c3ccccc23)sc2c1CCC2 (centres undefined)	/	?	/	.	?	.
O=c1nc(Nc2ccccc2)oc2ccccc12	/	.	.	.	.	.
Nc1nnc(SCC(=O)N2CCN(Cc3ccccc3)CC2)s1	/	.	.	.	45µM	.
Nc1c(Cl)ncnc1N/N=C/c1ccnc2ccccc12	.	.	35µM	.	?	.
CC(C)(C)CN1CCNC(=O)C1CC(=O)N1CCOc2ccccc2C1 (centres undefined)	.	.	.	.	50µM	.
O=C(CSc1ccc(-c2ccco2)nn1)NCc1ccccc1Cl	.	.	.	.	?	.
COc1cccc(C(=O)OCCNC(=O)c2cccnc2)c1	/	.	.	.	50µM	.
CCC(=O)/C=C1\Sc2ccc(OC)cc2N1CCO	.	.	.	.	.	.
COc1ccccc1CNC(=O)C(CCSC)NC(=O)c1cccc(S(=O)(=O)N2CCOCC2)c1 (centres undefined)	.	.	/	.	/	/
COc1ccc(C)cc1NC(=O)CNC(C)C(=O)Nc1ccc(C(C)=O)cc1 (centres undefined)	/	.	.	.	.[2.33 µM]	.
CC1CCCCN1C(=O)COC(=O)c1cccc(NS(=O)(=O)c2ccccc2)c1 (centres undefined)	.	.	/	.	56.2µM	.
Cc1cc(C)cc(-n2c(SCC(=O)NC3CCCCC3)nc3c([nH]c4ccccc43)c2=O)c1	/	.	/	.	.	.
COc1cc(/C=N/Nc2nn3cnnc3c3ccccc23)ccc1O	.	.	39.8µM	.	79.4µM	?
O=C1SCCC1NS(=O)(=O)c1ccc([N+](=O)[O-])cc1 (centres undefined)	/	.	.	.	50µM	?
CC(C)(C)c1ccc(C(=O)NCC(=O)OCC(=O)N2CCCC2)cc1	.	.	/	.	?	.
O=C1NC(=O)/C(=C\c2ccsc2)N1	/	31.6µM	.	.	.	.
Cc1ccc(C(=O)OCc2nnc(-c3ccccc3)o2)cc1S(=O)(=O)N1CCOCC1	.	.	/	.	.[0.501 µM]	.
CCN(CC)CCNC(=S)Nc1ccc2nc(N3CCN(C)CC3)cc(C)c2c1	/	.	?	.	45µM	.
CN=C1NN=C(c2cc(C)n(-c3ccc(Cl)cc3)c2C)CS1	.	?	35.5µM	.	31.6µM	/
O=C(NC(=S)NNC(=O)c1ccco1)c1ccccc1	/	.	.	.	25.1µM	.
SMILES	L3MBTL1 inh	JMJD2A Tudor	Sfp inh	HP1b binding inh	G9a block	BAZ2B block
O=C1CCc2cc([S+](=O)([O-])Nc3ccc(N[S+](=O)([O-])c4ccc5c(c4)CCC(=O)N5)cc3)ccc2N1	/	.	/	/	/	/
CCOc1cc(CN2CCCC(N3CCc4ccccc4C3)C2)ccc1O (centres undefined)	.	.	.	.	/	.
COc1ccc(CCN2C(=O)CSC2=S)cc1OC	/	.	.	.	?	?
Cc1ccccc1Cn1cc(S(=O)(=O)c2ccc(C(C)C)cc2)c(=O)c2cc3c(cc21)OCO3	/	.	/	.	/	/
CCCCOP(=O)(OCCCC)C1(NS(=O)(=O)c2ccccc2)C=CC(=O)c2ccccc21 (centres undefined)	.	?	.	?	1.8µM	.
O=C(NCc1ccc(F)cc1)c1ccc(CSCc2cccc(Cl)c2)o1	/	.	/	.	.	.
C=CCNC(=O)CC1C(=O)NCCN1Cc1ccc(-c2ccccc2)cc1 (centres undefined)	.	.	.	.	56µM	.
Cc1ccc(S(=O)(=O)N2CCCCC2C(=O)NCc2ccco2)cc1 (centres undefined)	.	.	56.2µM	.	28.2µM	.
Oc1ccc2ccccc2c1C=Nc1ccc(Cl)cn1	.	25µM	.	.	1.8µM	.
O=[N+]([O-])c1cccc(-c2n[nH]c(=S)n2-c2ccccc2)c1	/	22µM	.	.	2.2µM	.
Cc1cc(C)n(CC(=O)N2CCCC(N3CCN(Cc4ccc5c(c4)OCO5)CC3)C2)n1 (centres undefined)	/	.	.	.	79µM	.
O=C(C[n+]1cc(-c2ccc(F)cc2)n2c1CCC2)Nc1nc(-c2ccc(F)cc2)cs1	.	.	.	.	.	.
CC(C)(C)N(Cc1ccccc1)C(=O)COC(=O)CSc1ccc([N+](=O)[O-])cc1	.	.	/	.	40µM	.
N#CCCN(C(=S)Nc1ccc(S(=O)(=O)N2CCOCC2)cc1)c1ccccc1F	.	.	/	.	44.7µM	.
CCCC(=O)Nc1c(C(=O)OCC)[nH]c2ccccc12	.	.	.	.	.	.
CCOC(=O)c1c(-c2ccc(-c3ccccc3)cc2)csc1NC(=O)CNCCN(C)C	/	35µM	40µM	.	50µM	?
COc1ccccc1N1CCN(C(=O)CCc2nnc3ccc(N4CCOCC4)nn23)CC1	/	.	.	.	.	.
CCc1nn(CC(=O)NC2CC2)c(=O)c2cc3ccccc3n12	/	.	/	.	.	.
S=c1[nH]nc(-c2ccccn2)n1/N=C/c1ccco1	20µM	7.1µM	45µM	.	/	8.9µM
Cc1ccc(Cl)cc1NC(=S)Nn1cnnc1	/	.	.	.	?	?
COc1ccc(/C=C/C(=O)OCC(=O)N2CC(=O)Nc3ccccc32)cc1S(=O)(=O)N1CCOCC1	.	.	.	.	56µM	.
O=C(Cc1ccc(-n2c(=S)[nH]c3ccccc3c2=O)cc1)N1CCC(N2CCCCC2)CC1	/	.	.	.	50µM	?
COc1cccc(CNS(=O)(=O)c2ccc3c(c2)N(C)CCO3)c1	/	.	.	.	.	.
COc1ccc(CCNC(=O)c2cccnc2SC)cc1	.	.	.	.	.	/
CN1CCN(c2ncc3nc(-c4ccccc4)c(=O)n(CCC#N)c3n2)CC1	/	/	.	/	.[12.7 µM]	/
COc1ccc(C(=O)N/N=C/c2ccc(OC)c(CN3CCN(c4ccc(F)cc4)CC3)c2)cc1	.	?	.	.	.	.
COc1ccc(S(=O)(=O)NC(Cc2cnc[nH]2)C(=O)O)cc1 (centres undefined)	.	13µM	.	.	?	.
O=c1[nH]c(NNC(=S)NCc2ccccc2)nc2c1C1(CCCCC1)Cc1ccccc1-2	.	?	.	?	20µM	?
O=S(=O)(Nc1ccc(N2CCCCC2)cc1)c1ccccc1F	.	?	.	?	39.8µM	50.1µM
